This is a sample that favours compounds with a hit; in the whole collection about 4% have one here.
CCHF vOTU inh – CCHFV vOTU protease inhibitors, primary screen, biochemical, Pep-AMC substrate, fluorescence | inhibition, % at 11.5 µM | 370,000 compounds, 0.55% hits | AID 651958, 2012
Mtb betalactam – beta-lactam sensitization of Mtb H37Rv, H37Rv; M. tuberculosis H37Rv growth with meropenem, percent inhibition; 330,000 compounds, 0.27% hits; inhibition, % at 25 µM; call rule not given here;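 also: growth measured after seven days incubation then overnight dye step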
GDH-TPI inh – GDH-TPI coupling enzyme inhibitors, primary screen, artefact control for M. tuberculosis FBA inhibitor project, biochemical, absorbance, full deck | GDH-TPI coupled enzyme counterscreen, NADH absorbance | inhibition, % at 4.8 µM | 360,000 compounds, 1.2% hits | AID 588335, 2011
MazEF act – activators of E. coli MazEF toxin-antitoxin RNase, primary screen, biochemical, fluorescence, uHTS; Endoribonuclease toxin MazF (Escherichia coli (strain K12)), P0AE70; FAM/BHQ RNA-DNA oligo cleavage fluorescence, 5 h; activation, % at 20 µM; 350,000 compounds, 0.32% hits; AID 504720, 2011; in the data active = activation above about 50%
Target sequence (P0AE70 whole entry, looked up): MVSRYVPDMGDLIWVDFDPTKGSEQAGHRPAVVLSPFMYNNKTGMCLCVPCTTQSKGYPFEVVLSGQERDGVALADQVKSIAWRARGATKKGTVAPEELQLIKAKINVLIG
FBA Mtb inh – Mtb FBA enzyme inhibitors, primary screen, biochemical, fluorescence, strain H37Rv. inhibition, % at 1 µM. purified M. tuberculosis FBA, fluorescence read-out. 360,000 compounds, 2.3% hits. Fructose-bisphosphate aldolase (Mycobacterium tuberculosis (strain ATCC 25618 / H37Rv)), …; in the data active = inhibition above about 27%
Target sequence (P9WQA3 whole entry, looked up): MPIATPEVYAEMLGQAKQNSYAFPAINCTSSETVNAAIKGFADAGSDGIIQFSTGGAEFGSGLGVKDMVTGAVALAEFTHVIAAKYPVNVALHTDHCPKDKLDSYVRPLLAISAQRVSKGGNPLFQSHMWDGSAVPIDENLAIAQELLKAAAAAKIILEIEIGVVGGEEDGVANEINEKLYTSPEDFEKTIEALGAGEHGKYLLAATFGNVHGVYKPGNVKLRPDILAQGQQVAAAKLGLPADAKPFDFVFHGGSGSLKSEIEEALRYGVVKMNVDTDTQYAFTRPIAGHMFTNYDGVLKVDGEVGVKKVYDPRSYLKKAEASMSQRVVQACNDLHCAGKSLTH
A number is an active result. Rule as the data show it, unless noted: active = inhibition above about 30%; inactive = the rest.

Cc1cc(OCC(=O)N2CCC(C(N)=O)CC2)c2c3c(c(=O)oc2c1)CCCC3 was read as CCHF vOTU inh inactive, Mtb betalactam inactive, GDH-TPI inh inactive, MazEF act inactive and FBA Mtb inh inactive.
Screening COc1cc2cc(C(=O)Nc3ccc4c(c3)OCCO4)[nH]c2cc1OC returned CCHF vOTU inh inactive, Mtb betalactam inactive, GDH-TPI inh 36.2, MazEF act inactive and FBA Mtb inh inactive.
`COc1cc2cc(C(=O)N3CC(COS(C)(=O)=O)c4ccc(O)cc43)[nH]c2c(OC)c1OC` (centres undefined) gave GDH-TPI inh 39, MazEF act inactive and FBA Mtb inh inactive.
For COC(=O)C1CCN(C(=O)/C=C/c2ccc(OC)cc2)CC1 the results were CCHF vOTU inh inactive, Mtb betalactam inactive, GDH-TPI inh inactive, MazEF act inactive and FBA Mtb inh inactive.
S=c1nc(-c2ccccc2)n(CCN2CCOCC2)c2c1CCCC2 was read as CCHF vOTU inh inactive, Mtb betalactam inconclusive, GDH-TPI inh 51, MazEF act inactive and FBA Mtb inh inactive.
For CC(=O)c1ccc(Nc2nc(C(N)CC(C)C)cs2)cc1 (centres undefined) the results were CCHF vOTU inh inactive, GDH-TPI inh 32 and FBA Mtb inh inactive.
Screening O=[N+]([O-])c1cccc2ccc(/C=C/c3ccc(Cl)cc3)nc12 returned CCHF vOTU inh inactive, Mtb betalactam inactive, GDH-TPI inh inactive, MazEF act inactive and FBA Mtb inh inactive.
`Cc1cc(NS(=O)(=O)c2ccc(NC(=O)c3ccco3)cc2)nc(C)n1` gave CCHF vOTU inh inactive, Mtb betalactam inactive, GDH-TPI inh inactive, MazEF act inactive and FBA Mtb inh inactive.
For Oc1cc(O)cc(-c2cc3ccc(O)cc3o2)c1 the results were CCHF vOTU inh inactive, Mtb betalactam inactive, GDH-TPI inh inactive, MazEF act inactive and FBA Mtb inh 177.
Screening Oc1cc(O)c2c(c1)O[C@H](c1ccc(O)c(O)c1)[C@@H](O)C2 returned CCHF vOTU inh inactive, Mtb betalactam inactive, GDH-TPI inh inactive, MazEF act inactive and FBA Mtb inh inactive.
`N#Cc1c(N)nc2c(c1-c1ccc3c(c1)OCO3)CCc1ccccc1-2` gave CCHF vOTU inh inactive, Mtb betalactam inactive, GDH-TPI inh inactive, MazEF act inactive and FBA Mtb inh 31.
COC(=O)C1CN(Cc2cn(Cc3ccc(F)cc3)nn2)CCS(=O)(=O)N1Cc1ccccc1 (centres undefined) was read as CCHF vOTU inh inactive.
Screening CCN(CC)c1ccc(-c2nn3c(-c4n[nH]c5c4CCC5)nnc3s2)cc1 returned CCHF vOTU inh inactive, Mtb betalactam inactive, GDH-TPI inh inactive, MazEF act inactive and FBA Mtb inh 39.9.
`Nc1nnc(CC(=O)N/N=C/c2ccc(-c3cccc(C(=O)O)c3)o2)s1` gave CCHF vOTU inh inactive, Mtb betalactam inactive, GDH-TPI inh 45.9, MazEF act inactive and FBA Mtb inh inactive.
`Cc1nn(CCC(=O)O)c2nc(-c3cccnc3)cc(C(F)(F)F)c12` gave CCHF vOTU inh inactive, Mtb betalactam inactive, GDH-TPI inh inactive, MazEF act inactive and FBA Mtb inh inactive.
`CCN(/N=C/c1cccs1)c1cc(=O)n(C)c(=O)[nH]1` gave CCHF vOTU inh inactive, Mtb betalactam inactive, GDH-TPI inh 43, MazEF act inactive and FBA Mtb inh inactive.
`COc1ccc(C(=O)CSc2nnc(-c3cccs3)o2)cc1OC` gave CCHF vOTU inh inactive.
For C[C@@H](/C=C/C(=O)OC(C)(C)C)Sc1ccc(C(C)(C)C)cc1 the results were CCHF vOTU inh inactive.
Cc1cc(C)c(C#N)c(N2CCOCC2)n1 was read as CCHF vOTU inh inactive, Mtb betalactam inactive, GDH-TPI inh inactive, MazEF act inactive and FBA Mtb inh inactive.
For COC[C@H]1OC(=O)c2coc3c2[C@@]1(C)C1=C(C3=O)[C@@H]2CCC(=O)[C@@]2(C)C[C@H]1OC(C)=O the results were CCHF vOTU inh inactive, GDH-TPI inh inactive, MazEF act 67 and FBA Mtb inh inactive.
C/C(=N\Nc1ccc(Cl)c(C(=O)O)c1)c1cccc([N+](=O)[O-])c1 was read as CCHF vOTU inh inactive, Mtb betalactam inactive, GDH-TPI inh 41.6, MazEF act inactive and FBA Mtb inh inactive.
CCN(CC)CCCNc1nc(-n2nc(C)cc2C)nc2sc3c(c12)CC(C)(C)OC3 was read as CCHF vOTU inh inactive, Mtb betalactam inactive, GDH-TPI inh inactive, MazEF act inactive and FBA Mtb inh inactive.
`COCCn1c(=NC(=O)c2cc3ccccc3oc2=O)sc2cc(S(N)(=O)=O)ccc21` gave CCHF vOTU inh inactive, Mtb betalactam inactive, GDH-TPI inh 49, MazEF act inactive and FBA Mtb inh inactive.
`COc1ccc2cc(/C=C/C(=O)N3CCN(CC(=O)N4CCCCCC4)CC3)ccc2c1` gave Mtb betalactam inactive, GDH-TPI inh inactive, MazEF act inactive and FBA Mtb inh 30.
CCOC(=O)N1CCc2c(sc3nc4n(c(=O)c23)N=C(C)CS4)C1 was read as CCHF vOTU inh inactive, Mtb betalactam inactive, GDH-TPI inh 30.9, MazEF act inactive and FBA Mtb inh inactive.
`Cc1ccc(C(O)c2ncc(-c3ccc(Cl)cc3)[nH]2)cc1` (centres undefined) gave CCHF vOTU inh inactive, GDH-TPI inh inactive and FBA Mtb inh inactive.
Screening CC1CCN(CCCNC(=O)c2coc3nc4ccccc4nc23)CC1 returned CCHF vOTU inh inactive, Mtb betalactam inactive, GDH-TPI inh inactive, MazEF act inactive and FBA Mtb inh active.
For O=C(Nc1nc2ncccn2c1-c1ccccc1)c1ccc(F)cc1 the results were CCHF vOTU inh inactive.
`CC(C)NC(=O)C1CCN(c2cncnc2)CC1` gave CCHF vOTU inh inactive.
CNC(=O)C1CC(=O)N/C(=N/N=C(\C)c2cccs2)S1 (centres undefined) was read as CCHF vOTU inh inactive, Mtb betalactam inactive, GDH-TPI inh 37, MazEF act inactive and FBA Mtb inh inactive.
For CN(/N=C/c1cccs1)c1cc(=O)n(C)c(=O)[nH]1 the results were CCHF vOTU inh inactive, Mtb betalactam inactive, GDH-TPI inh 48, MazEF act inactive and FBA Mtb inh inactive.
`NS(=O)(=O)c1ccc(NC(=O)CCC(=O)c2ccc(Cl)s2)cc1` gave CCHF vOTU inh inactive, Mtb betalactam inactive, GDH-TPI inh inactive, MazEF act inactive and FBA Mtb inh inactive.
O=P(O)(O)c1cc(-c2ccccc2)oc1-c1ccccc1 was read as CCHF vOTU inh inactive, Mtb betalactam inactive, GDH-TPI inh 37, MazEF act inactive and FBA Mtb inh 164.
`COP(=O)(O)CCOCCC(CC(C)C)NC(=O)OCc1ccccc1` (centres undefined) gave CCHF vOTU inh inactive.
Screening Cn1c(-c2ccc[nH]c2=O)nc2cc(Cl)ccc21 returned CCHF vOTU inh inactive, Mtb betalactam inactive, GDH-TPI inh inactive, MazEF act inactive and FBA Mtb inh 137.

Screening data from PubChem BioAssay.
